# A selection: hits, their analogues and other compounds. The true share with any hit is near 1.4%.
# ERK EGF inh: inhibitors of EGF-stimulated ERK signaling pathway; HEK293-V1b, EGF-stimulated phospho-ERK AlphaScreen; Potency, µM (titrated, usually from 11.5 µM), without a hit: at the highest dose activity change, negative = inhibition, most hits filed as inhibitors; 130,000 tested, 0.41% active; AID 1454;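 note: plate controls were stimulated vehicle wells for no effect and unstimulated vehicle basal for full effect; nearly all actives have a fitted effect of over 55% in size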
#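 V1b-HEK293, 1% FBS o/n; cpd 30 min 37C; EGF 25 nM final, 5 min; lyse 10 min; AlphaScreen beads 5 h RT. Normalized DMSO basal vs EGF max; Hill AC50.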
# HTT ATP protect: protects HTT-Q103 PC12 cells, measured by ATP | 230,000 tested, 0.14% active | Potency, µM (top dose mostly 56.4 µM), for inactives: cytoprotection (ATP increase), hits mostly activators | PC12 HTT-Q103 induced, cytoprotection, ATP luminescence, 40 h; note: % of control where 0% means no effect; nearly all actives have a fitted effect of over 45% in size
#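 Quantitative HTS on tebufenozide-induced (100 nM) PC12 cells expressing HTTQ103 exon 1–GFP; compounds tested as a concentration series; survival measured via cellular ATP.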
# HttQ103 aggreg: reduces HttQ103-GFP aggregates in PC12 cells | Potency, µM (titrated, usually from 46.1 µM), for inactives: top-dose activity change, negative = inhibition, actives largely listed as inhibitors | PC12 HttQ103-GFP aggregates, Acumen cytometry, 40 h | AID 1688 | 220,000 tested, 1.1% active; note: % is set by controls: 0 for no effect and ±100 for the full control effect; nearly all actives have a fitted effect of over 60% in size
#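 Huntingtin Q103 exon 1–GFP aggregates in induced PC12 cells (100 nM tebufenozide) were quantified by cytometry from lysates, with compounds dosed in titration.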
# * = called active by the depositor; ? = inconclusive; . = no result given; [ ] = remark or other dose. Calls come from the whole dose curve; as a rule, active = well fitted curve in the direction sought with a large enough effect; inconclusive = small, poorly fitted or top-dose-only effect, or another doubt; inactive = no such curve, though single readings can be large; an effect the other way counts as inactive or inconclusive. Potency is the fitted concentration of half-maximal effect.
SMILES,ERK EGF inh,HTT ATP protect,HttQ103 aggreg
Cc1cc[c]([Sb]2[O][C@H]([C@H](O)[C@H](O)C(=O)O)[C@@H](CO)[O]2)cc1,.,1.9%[10 µM],.
Cn1ncnc2c(=O)n(C)c(=O)nc1-2,.,-88.2%,5.01µM*
C=C(C)[C@@H]1CN[C@H](C(=O)O)[C@H]1CC(=O)O,.,-20.2%[1.9 µM],.
CN(C)c1ccc(N=Nc2ccccc2)cc1,.,-107.4%,.
O=S(=O)(NCCO)c1cc[c]([Sb](=[O])([OH])[OH])cc1,.,-4.3%[10 µM],.
N[C@H](Cn1cc(I)c(=O)[nH]c1=O)C(=O)O,.,-13.4%[1.9 µM],.
C=C(C)[C@H]1Cc2c(ccc3c2O[C@H]2COc4cc(OC)c(OC)cc4[C@@H]2C3=O)O1,.,-40.6%[1.9 µM],.
OCC[n+]1c2ccccc2nc2ccc(N3CCOCC3)cc21,14.1µM*,-2.3%[10 µM],-9.0%[9.22 µM]
c1ccc(-c2cc(-c3ccccc3)[n+](-c3ccccc3)c(-c3ccccc3)c2)cc1,22.4µM*,-75.0%[10 µM],3.98µM*
COc1ccc(C2=NCC(=O)N(CC(=O)NCc3ccco3)c3sc4c(c32)CCCC4)cc1,.,-5.0%,1.7%
O=C1C(Cl)=C(Cl)C(=O)C(Cl)=C1Cl,10µM*,-301.1%,.
C[C@@H]1[C@H]2C=C[C@@H]1[C@@H](c1c3ccc(=O)c(O)c-3oc3c(O)c(O)ccc13)[C@@H]2C(=O)O,.,-4.6%[10 µM],.
C[n+]1c(-c2ccccc2)cc(-c2ccc(Cl)cc2)cc1-c1ccccc1,4.6%,-67.5%,?
O=C(c1ccc(Cl)cc1)C1CCCN(Cc2cccc3cnccc23)C1 (stereo unspecified),-11.3%,-25.4%,20µM*
Cc1cccc(C2=NCC(=O)N(CC(=O)NCc3ccco3)c3sc4c(c32)CCCC4)c1,.,-4.1%,11.2µM*
O=C(O)c1cc(Cl)ccc1Cl,.,1.2%,.
CN1CCc2nc(N)c(C#N)c(-c3ccccc3)c2C1,.,-3.5%[10 µM],-4.6%
COC(=O)[C@H](N)CCCN=C(N)N[N+](=O)[O-],.,8.2%[1.9 µM],.
CN(C)c1ccc(-[n+]2c(-c3ccccc3)cc(-c3ccccc3)cc2-c2ccccc2)cc1,?,-162.7%,1.12µM*
c1ccc(CCCN2CCN(CCOC(c3ccccc3)c3ccccc3)CC2)cc1,7.5%,?,.
O=Cc1cn(Cc2ccccc2[N+](=O)[O-])c2ccccc12,-2.1%,.,14.1µM*
O=c1cccc2n1C[C@H]1C[C@@H]2CN(CCO)C1,.,20.1%,.
CC(C)N[C@@H](C)Cc1ccc(I)cc1,.,20.0%[1.9 µM],.
C[C@H]1C(=O)O[C@H]2CCN3CC=C(COC(=O)[C@](C)(O)[C@@]1(C)O)[C@H]23,.,-17.6%,.
CC1CC(C)C(=O)[C@H](C(O)CC2CC(=O)NC(=O)C2)C1 (stereo partly specified),-8.6%,.,.
SMILES,ERK EGF inh,HTT ATP protect,HttQ103 aggreg
C[C@@]12CCC[C@](C)(C(=O)O)[C@@H]1CCc1ccc(O)cc12,.,-5.7%,.
Fc1ccc(C(OCCN2CCN(CCCc3ccccc3)CC2)c2ccc(F)cc2)cc1,?,-99.0%,25.1µM*
O=C(Nc1ccc(Cl)cc1)Nc1ccc(Cl)c(Cl)c1,.,-83.0%,11.2µM*
O=Cc1cn(Cc2ccc([N+](=O)[O-])cc2)c2ccccc12,3.2%,-7.1%[10 µM],3.4%
O=C(c1cccc(Cl)c1)C1CCCN(Cc2cccc3cnccc23)C1 (stereo unspecified),-4.7%[57.5 µM],21.2%[10 µM],0.3%[9.22 µM]
C=CCN1CCc2cccc3c2[C@@H]1Cc1ccc(O)c(O)c1-3,.,5.2%[1.9 µM],.
C/C=C(\C)C(=O)O[C@@H]1C(C)=C2[C@H]([C@@H]1OC(=O)CCCCCCC)[C@@](C)(OC(C)=O)C[C@@H](OC(=O)CCC)[C@@]1(O)[C@H]2OC(=O)[C@]1(C)O,.,-79.9%[1.9 µM],.
Cc1ccc(-c2cc(-c3ccc(C)cc3)[n+](C)o2)cc1,-7.4%,.,3.16µM*
CC[C@H](CO)NC(=O)[C@@H]1C=C2c3cccc4c3c(cn4C)C[C@@H]2N(C)C1,.,-5.4%[1.9 µM],.
CC(C)(O)[C@H]1[C@H]2OC(=O)[C@@H]1[C@]1(O)C[C@H]3O[C@]34C(=O)O[C@H]2[C@]14C (tested in a mixture with another compound),.,10.6%[1.9 µM],.
O=c1ccc2cc(O[C@@H]3O[C@@H](CO)[C@@H](O)[C@@H](O)[C@H]3O)c(O)cc2o1,.,-1.9%,.
C[C@]12Cc3cn4c(nc3C=C1CC[C@H]1[C@@H]2CC[C@@]2(C)[C@H]1CC[C@@]2(O)C#N)nc1ccccc14,.,-0.6%[1.9 µM],.
C=CCN1C[C@@H](C)N([C@H](c2ccc(C(=O)N(CC)CC)cc2)c2cccc(OC)c2)C[C@H]1C,.,5.1%[1.9 µM],.
CN1CCc2nc3sc(C#N)c(N)c3c(-c3cccs3)c2C1,.,12.6µM*,-3.6%
C[C@H]1C[C@@H](C)C(=O)[C@@H]([C@H](O)CC2CC(=O)NC(=O)C2)C1,5.7%[57.5 µM],-47.7%[10 µM],0.355µM*

# Source: PubChem BioAssay
